High-throughput results as filed in PubChem BioAssay.
MBNL1 CUG block: MBNL1-poly(CUG) RNA binding inhibition | Potency, µM (titrated, usually from 57.5 µM), for the others: at the top dose activity change, negative = inhibition, hits mostly inhibitors | TR-FRET MBNL1-His/biotin-(CUG)12 binding, 665/545 ratio | AID 2675 | 280,000 tested, 0.036% active; active = well fitted inhibition curve with a large enough effect in the signal ratio, with a control signal flat, not every such curve was filed as active; inconclusive = small, poorly fitted or top-dose-only effect, or effect the other way, or a change in a side signal; inactive = no such curve, though single readings can be large or run the other way; the % refers to the signal ratio; also: % is scaled to controls: 0 for no effect and ±100 for the full control effect
Target sequence (Q9NR56 whole entry, looked up): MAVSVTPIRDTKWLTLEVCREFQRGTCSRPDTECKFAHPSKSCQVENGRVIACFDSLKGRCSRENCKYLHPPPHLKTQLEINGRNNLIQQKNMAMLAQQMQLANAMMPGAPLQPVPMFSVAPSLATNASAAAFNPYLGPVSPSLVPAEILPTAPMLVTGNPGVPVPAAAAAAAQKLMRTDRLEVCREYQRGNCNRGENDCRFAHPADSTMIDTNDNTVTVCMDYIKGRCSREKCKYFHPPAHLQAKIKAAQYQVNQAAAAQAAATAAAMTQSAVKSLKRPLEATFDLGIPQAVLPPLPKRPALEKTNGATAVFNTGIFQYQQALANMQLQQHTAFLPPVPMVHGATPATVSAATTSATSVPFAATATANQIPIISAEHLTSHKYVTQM
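Compound titration spanned 92 nM–58 uM against the MBNL1-His/biotin-(CUG)12 complex. After 60 min at room temperature with 5 nM streptavidin-XL665 and 0.055 ng/ul terbium anti-His, ratiometric 665/545 nm emission (Ex 340 nm) normalized to controls.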
FUS suppressor: rescues growth of FUS-expressing yeast. Potency, µM (doses to about 76.6 µM), hits mostly activators. 390,000 tested, 0.24% active. S. cerevisiae FUS-expressing, growth rescue, OD600, 24 h;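 also: plate controls were DMSO vehicle for no effect and reference control for full effect; nearly all actives have a fitted effect of over 55% in size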
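Quantitative HTS measuring growth restoration of FUS-toxic yeast. Galactose-induced cells (OD 0.005) were exposed 24hr at 30C to compounds at several concentrations, then absorbance at 600 nm was recorded.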
aSyn rescue: alpha-synuclein toxicity inhibition in yeast; Yeast expressing alpha-synuclein, growth rescue, BacTiter-Glo, 24 h; Potency, µM (doses to about 46.1 µM), for the others: at the highest dose growth rescue (activation), hits mostly activators; 370,000 tested, 0.14% active; AID 652106; also: % of control where 0% means no effect; nearly all actives have a fitted effect of over 65% in size
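Rescue of yeast growth: cells expressing toxic alpha-synuclein, induced in galactose at OD600 0.02, incubated with compound 24 h at 30 C. ATP luminescence quantified growth; inhibitors of toxicity appear as activators.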
TDP43 rescue: rescues yeast growth from TDP-43 toxicity; TDP-43 expressing yeast growth rescue, BacTiter-Glo, 24 h; Potency, µM (highest dose often 46.1 µM), for the others: top-dose growth rescue (activation), usual class: activators; 410,000 tested, 1.8% active; AID 652104; also: % of control where 0% means no effect; nearly all actives have a fitted effect of over 50% in size
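Luminescence from BacTiter-Glo reports growth of TDP-43-expressing yeast after 24 hr at 30 deg C with compound. Cells were raffinose-pregrown to mid-log, then seeded in galactose medium at OD600=0.02.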
Glioma ERSR ind: inducers of ER stress response in human glioma cells. U87-MG GRP78 promoter luciferase reporter, 16 h. Potency, µM, inactives show at the highest dose activation, hits mostly activators. 420,000 tested, 0.02% active; also: series mostly up to about 76 µM; % of control where 0% means no effect; nearly all actives have a fitted effect of over 35% in size
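Stably transfected U87-MG human glioma cells carrying a GRP78-based luminescent sensor were seeded at 1000 cells/well, pin-dosed with compounds and incubated 16 h. Luciferase reagent was then added, and end-point luminescence was read after 10 min at room temperature.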
Abeta yeast res: A-beta toxicity reversal in yeast | yeast expressing A-beta42, growth rescue, OD600, 48 h; response scale: 0% DMSO, 100% iron-clioquinol control | AID 1347071 | Potency, µM (titrated, usually from 46.1 µM), actives largely listed as activators | 410,000 tested, 0.063% active; also: nearly all actives have a fitted effect of over 55% in size
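Growth rescue measured by 600 nm absorbance after 48 h yeast culture at 30 C with compound. Values normalized between DMSO and an equimolar ferric chloride plus clioquinol control.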
An asterisk follows results filed as active; i = inactive; u = inconclusive; x = no result shown; [ ] = dose if it differs, or a comment. This is a sample that favours compounds with a hit; in the whole collection about 2% have one here. Unless noted, calls follow the shape of the dose curve; as a rule, active = well fitted curve in the direction sought with a large enough effect; inconclusive = small, poorly fitted or top-dose-only effect, or another doubt; inactive = no such curve, though single readings can be large; an effect the other way counts as inactive or inconclusive. Potency is read from the fitted curve at half-maximal effect.

SMILES	MBNL1 CUG block	FUS suppressor	aSyn rescue	TDP43 rescue	Glioma ERSR ind	Abeta yeast res
CCOc1ccc(Nc2ncnc3c2nc2n3CCCCC2)cc1	x	i	x	13µM*	-1%	i
CCC1C(=O)C(C)(C)C(=O)OC1c1ccc([N+](=O)[O-])cc1 (configuration not stated)	u	i	1%	5%	-1%	i
Cc1ccc(NC(=O)CSc2nnc(-c3ccccc3F)n2-c2ccccc2)c(C)c1	x	i	x	x	x	x
O=C(c1cc(-c2ccc(O)cc2)on1)N1CCN(c2ccc(F)cc2)CC1	5%	i	15%	16µM*	8%	u
Cc1nc(-c2ccc3c(c2)OCO3)cs1	-5%	i	0%	26%	-2%	i
COc1ccc(/C(C)=N/NC(=O)Cc2cc(=O)[nH][nH]2)cc1OC	x	i	x	x	x	x
C[C@@H]1COc2cc(F)ccc2S(=O)(=O)N1C	x	i	x	x	x	x
CC1CN(C(=O)Nc2ccc3snnc3c2)c2ccccc21 (configuration not stated)	12%	i	1%	16µM*	-2%	i
O=C(c1ccccc1)N1CCC(Oc2cccnc2)CC1	x	i	x	x	x	x
CC1(Cc2cccc(C(F)(F)F)c2)C(=O)Nc2c(Cl)ccc(Cl)c21 (configuration not stated)	x	i	-26%	-17%	-3%	i
CCOc1ccc(CCN2C(=O)C(=O)N([C@@H](Cc3ccc(O)cc3)CN3CCC[C@H]3CN3C(=O)C(=O)NC[C@@H]3Cc3ccccc3)C[C@@H]2Cc2ccc(O)cc2)cc1	x	u	-1%	8%	x	i
CO[C@H]1[C@H](NC(=O)c2ccco2)c2ccccc2C12CCN(Cc1cc(Cl)ccc1O)CC2	x	x	x	x	-2%	x
CCCCN(CCCC)C(=O)c1cc2c(=O)n3cccc(C)c3nc2s1	x	u	x	22µM*	-2%	i
O=[N+]([O-])c1ccc(S(=O)(=O)NCC2CC3CCC2C3)cc1 (configuration not stated)	u	i	0%	22%	-2%	i
COc1cc(C(=O)N2CCc3c([nH]c4ccccc34)C2c2ccc(C)cc2)cc(OC)c1OC (configuration not stated)	x	14µM*	x	2%	-2%	i
CC(C)(C)OC(=O)C[C@H]1C/C=C\C[C@@H](CC(=O)N(CCO)Cc2ccccc2)C(=O)N[C@H](Cc2c[nH]c3ccccc23)COC1=O	x	20µM*	-4%	3%	-5%	i
CCOc1ccccc1N1CCN(C(=O)c2cc3ccccc3cc2OC)CC1	x	i	7%	14µM*	-5%	i
CCn1c(SCc2nc(-c3cccs3)no2)nnc1-c1c[nH]c2ccccc12	3%	i	-17%	-15%	-9%	i
CC(=O)c1c(C)[nH]c(C(=O)/C(C#N)=C/c2cccc(C)c2)c1C	13%	i	-8%	8%	-4%	i
COc1ccc2ccccc2c1CN1CCCC(n2cc(C(=O)N3CCCC3)nn2)C1 (configuration not stated)	x	x	x	x	-6%	x
NC(=O)[C@H]1CC2(CC(c3cccc(NC(=O)[C@H]4CCC(=O)N4)c3)=NO2)CN1C(=O)CC(c1ccccc1)c1ccccc1 (some centres not stated)	-3%	u	-5%	2%	-2%	i
COc1ccc(Nc2ncnc3c2nc2n3CCCC2)cc1Cl	x	i	x	13µM*	-1%	i
Cc1ccc(S(=O)(=O)N2CN(Cc3ccco3)c3nc4ccccc4nc32)cc1	10%	i	9%	-22%	3%	i
Cc1ccc(N=Nc2ccc(O)c3ncccc23)cc1C	4%	i	u	28µM*	2%	i
O=C(COc1ccc(Cl)cc1)NNC(=O)c1ccccn1	4%	i	u	14µM*	-4%	u
SMILES	MBNL1 CUG block	FUS suppressor	aSyn rescue	TDP43 rescue	Glioma ERSR ind	Abeta yeast res
COc1cc2[nH]c(C(=O)N3CCc4ccccc4C3)cc2c(OC)c1OC	3%	i	-16%	22µM*	-1%	i
N#C/C(=C\c1ccc(F)c(Br)c1)C(=O)NC1CC1	u	i	u	u	-4%	u
O=C(COC(=O)/C=C/c1ccc(Cl)cc1Cl)NCC1CCCO1 (configuration not stated)	x	i	5%[1.84 µM]	20µM*	-2%	i
N#CCSc1ncnc2ccccc12	2%	i	-3%	9%	-5%	i
O=c1[nH][nH]c2c1[C@H](c1ccc(Cl)cc1)O[C@H](C1CC1)C2	x	i	1%	11µM*	x	i
CC(=O)Oc1ccc(-c2csc(Nc3ccccn3)n2)cc1	x	i	-30%	13µM*	4%	i
Cc1nc(N2CCCCC2C)c2nnn(Cc3ccccc3)c2n1 (configuration not stated)	x	i	x	x	x	x
CCCN1C(=O)/C(=C/c2ccc(C)s2)NC1=S	u	i	-8%	11µM*	0%	i
CN(C(=O)COc1ccc(Cl)cc1Br)C1CCCCC1	0%	i	0%	18µM*	1%	i
Cc1cc(-c2n[nH]c(=S)n2N=Cc2ccc(-c3ccccc3)cc2)n[nH]1	x	i	x	x	x	x
COc1ccc2c(c1)[C@@]1(NCCc3c1[nH]c1ccc(OC)cc31)C(=O)N2	x	i	x	x	x	x
Cc1ccc2nc(-c3ccc(NS(=O)(=O)c4ccc(F)c(F)c4)cc3)sc2c1	-10%	i	-27%	25µM*	-3%	i
NC(=S)NN=C1CCC(C2CCCCC2)CC1 (configuration not stated)	x	i	-8%	18%	-5%	3.2µM*
Cc1c(CCC(=O)N2CCC[C@H]2C(=O)O)c(=O)oc2cc3oc4c(c3cc12)CCCC4	-7%	u	12%	20µM*	-9%	i
OC(c1cccc(Cl)c1)c1nc(-c2ccc3c(c2)OCO3)cs1 (configuration not stated)	x	i	u	32µM*	0%	i
Cc1ccc(C(C)C)c(OCc2ccc(C(=O)N/N=C/c3ccc(O)c(O)c3)cc2)c1	x	i	-15%	22%	-8%	i
COc1ccc([C@H]2CC(=O)C=C(c3cccc(Br)c3)C2)cc1OC	x	u	15%	35µM*	-3%	i
Cc1ccc(C(=O)OC(C)C(=O)Nc2ccc(S(N)(=O)=O)cc2)cc1S(=O)(=O)N1CCOCC1 (configuration not stated)	x	i	2%	-23%	-3%	i
Cc1ccc(OCC(=O)Nc2cc(Cl)ccc2-n2cncn2)c(C)c1	x	i	6%	13µM*	0%	i
